Shown is part of a subset that was picked to be rich in hits.
HT1080NT lethal: kills 2HG-producing HT-1080-NT fibrosarcoma cells; AID 686970; hit rate 1.6% among 360,000; HT-1080-NT fibrosarcoma viability, CellTiter-Glo ATP luminescence, 48 h; Potency, µM (doses to about 46.1 µM), usual class: cytotoxic;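 further: NT is the 2HG producing partner of a matched IDH1 knockdown line; nearly all actives have a fitted effect of over 55% in size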
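Luminescent CellTiter-Glo readout after 48 hours of compound exposure at 37 degrees C defined viability of HT-1080-NT cells. Activity was normalized to DMSO wells and cell-free media wells; concentration-response curves were fitted and assigned curve classes.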
TDP1 cell noCPT: qHTS for Inhibitors of human tyrosyl-DNA phosphodiesterase 1 (TDP1): qHTS in cells in absence of CPT | hit rate 15% among 420,000 | Potency, µM (doses to about 46.2 µM), most hits filed as inhibitors | DT40 Tdp1-/- hTDP1 cells, no CPT, ATP luminescence, 48 h | AID 686978, 2013; further: nearly all actives have a fitted effect of over 55% in size
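Luminescent ATP content (CellTiter-Glo) served as the growth readout. Knockout chicken DT40 cells expressing human TDP1 were exposed to compounds without camptothecin for a minimum 48 hr at 37 °C.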
HT1080 IDH1KD tx: HT-1080 IDH1 knockdown cell toxicity (counter line); HT-1080 IDH1 knockdown viability, ATP luminescence, 48 h; Potency, µM (top dose mostly 46.1 µM), actives largely listed as cytotoxic; hit rate 2% among 360,000; AID 686971
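Viability of IDH1-knockdown HT-1080 fibrosarcoma cells was assessed by CellTiter-Glo after 48 h at 37 °C with titrated compound; concentration-effect curves were classified by fit quality and response size.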
IL-1B inflam inh: blocks inflammasome-driven IL-1 beta release. activity change, % at 57.5 µM. AID 743279. hit rate 4.7% among 360,000. THP-1 LPS/ATP IL-1B secretion, AlphaLISA, 16 h; active compounds read low; in the data active means activity change below about -50%; inconclusive means mostly about -30% to -49%
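Secreted IL-1B measured by AlphaLISA bead assay after 16 h compound exposure of THP-1 cells; compounds (final up to 57.5 uM) added 1 h before LPS (250 ng/mL) and ATP (1.25 mM) stimulation; lower signal means less secretion.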
12-LOX inh: ALOX12 (human) lipoxygenase inhibition. purified 12hLO, xylenol orange hydroperoxide absorbance. Potency, µM (highest dose often 108 µM), actives largely listed as inhibitors. hit rate 1.1% among 580,000. AID 1671190
Target sequence (P18054 whole entry, looked up): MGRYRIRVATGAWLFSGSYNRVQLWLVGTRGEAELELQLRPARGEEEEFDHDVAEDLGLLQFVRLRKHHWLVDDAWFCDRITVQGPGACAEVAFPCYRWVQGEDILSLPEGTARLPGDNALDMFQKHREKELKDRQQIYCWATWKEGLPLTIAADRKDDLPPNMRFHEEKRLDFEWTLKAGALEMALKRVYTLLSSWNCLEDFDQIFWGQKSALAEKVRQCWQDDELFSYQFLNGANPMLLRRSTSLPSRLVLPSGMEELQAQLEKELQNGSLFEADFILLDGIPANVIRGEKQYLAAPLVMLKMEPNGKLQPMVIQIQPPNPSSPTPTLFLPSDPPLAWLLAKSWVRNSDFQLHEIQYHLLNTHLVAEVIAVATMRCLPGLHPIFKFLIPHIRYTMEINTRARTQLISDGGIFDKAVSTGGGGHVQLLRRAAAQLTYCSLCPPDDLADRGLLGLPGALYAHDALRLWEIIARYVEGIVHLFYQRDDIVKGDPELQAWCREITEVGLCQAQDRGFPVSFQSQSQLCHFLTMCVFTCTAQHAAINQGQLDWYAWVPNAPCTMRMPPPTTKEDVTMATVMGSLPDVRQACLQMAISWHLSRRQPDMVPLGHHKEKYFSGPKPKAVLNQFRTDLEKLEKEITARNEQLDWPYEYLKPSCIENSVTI
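Purified human 12hLO at 150 nM in 25 mM Hepes, 0.01% Triton X-100, pH 7.0, preincubated 15 min at room temperature with compound. Reaction started with 40 uM arachidonic acid, 30 min at room temperature. Hydroperoxide measured by Fe-xylenol orange, 573/405 nm absorbance ratio.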
TDP1 cell CPT: DT40-hTDP1 cell growth loss with CPT; chicken DT40 Tdp1-/-;hTDP1 cells + 20 nM CPT, ATP luminescence, 48 h; Potency, µM (top dose mostly 46.2 µM), actives largely listed as inhibitors; hit rate 12% among 420,000; AID 686979; further: nearly all actives have a fitted effect of over 55% in size
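Chicken DT40 Tdp1-/- cells complemented with human TDP1, 400 cells/well, exposed to compounds plus 20 nM camptothecin for at least 48 h at 37 C; viability read as ATP content by CellTiter-Glo luminescence.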
Hits are given with their value. Unless noted, the call rests on the fitted dose curve; in most records, active means well fitted curve in the direction sought with a large enough effect; inconclusive means small, poorly fitted or top-dose-only effect, or another doubt; inactive means no such curve, though single readings can be large; an effect the other way counts as inactive or inconclusive.

Screening COc1cc(C(=O)Nc2nc3ccccc3[nH]2)ccc1OC(F)F returned HT1080NT lethal inconclusive, TDP1 cell noCPT 15µM, HT1080 IDH1KD tx inconclusive, IL-1B inflam inh inactive, 12-LOX inh inactive and TDP1 cell CPT 21µM.
Screening O=C(Nc1ccc(-c2cn3ccsc3n2)cc1)C1CCCC1 returned HT1080NT lethal inactive, TDP1 cell noCPT 16.4µM, HT1080 IDH1KD tx inconclusive, IL-1B inflam inh inactive, 12-LOX inh inactive and TDP1 cell CPT 14.6µM.
`COc1cccc(CN2CCN(C(c3ccccc3)c3ccccc3)CC2)c1O` gave HT1080NT lethal inactive, TDP1 cell noCPT 21µM, HT1080 IDH1KD tx inactive, IL-1B inflam inh inactive, 12-LOX inh inconclusive and TDP1 cell CPT inconclusive.
Screening Cc1ccc(S(=O)(=O)NC(CC(=O)O)c2ccccc2)cc1 (stereo unspecified) returned HT1080NT lethal inactive, TDP1 cell noCPT inactive, HT1080 IDH1KD tx inactive, IL-1B inflam inh inactive, 12-LOX inh inconclusive and TDP1 cell CPT inactive.
Screening CCCCNC1=CC(=O)C(=O)c2ccccc21 returned HT1080NT lethal inactive, TDP1 cell noCPT 21µM, HT1080 IDH1KD tx 23µM, IL-1B inflam inh inactive, 12-LOX inh inconclusive and TDP1 cell CPT 8.2µM.
For CN1CCN(C(=O)C(C)(C)Oc2nn(CC3CC3)c3ccc(CN4CCCC4)cc23)CC1 the results were 12-LOX inh inactive.
For COc1cc(CN2CCN(S(=O)(=O)c3ccc(NC(C)=O)cc3)CC2)cc(OC)c1OC the results were 12-LOX inh inactive.
Screening COC(=O)COc1ccc(NS(=O)(=O)c2cccc([N+](=O)[O-])c2)cc1 returned HT1080NT lethal inactive, TDP1 cell noCPT inactive, HT1080 IDH1KD tx inactive, IL-1B inflam inh -152, 12-LOX inh inactive and TDP1 cell CPT inactive.
Screening Nc1ccccc1SCC(O)Cn1ccc2ccccc21 (stereo unspecified) returned HT1080NT lethal inactive, TDP1 cell noCPT inactive, HT1080 IDH1KD tx inactive, IL-1B inflam inh inactive and TDP1 cell CPT inactive.
Cn1c(N)c(C(=O)CSc2nn(-c3ccccc3)c(=S)s2)c(=O)n(C)c1=O was read as HT1080NT lethal inactive, TDP1 cell noCPT 16µM, HT1080 IDH1KD tx inactive, IL-1B inflam inh inactive, 12-LOX inh inactive and TDP1 cell CPT inconclusive.
Screening CCOC(=O)c1[nH]c(C)c(CCC(=O)NCc2cccc(C)c2)c1C returned TDP1 cell noCPT inconclusive, 12-LOX inh inactive and TDP1 cell CPT inactive.
Screening O=c1c2ccccc2nc(-c2ccccc2)n1CCOc1ccccc1 returned 12-LOX inh inactive.
CC(C)(C)S(=O)N1Cc2cc(C(=O)NCCCN3CCOCC3)nc(-c3cccc(-c4cc5ccccc5o4)c3)c2[C@@H]1CCO (stereo partly specified) was read as HT1080NT lethal inconclusive, TDP1 cell noCPT 18µM, HT1080 IDH1KD tx inconclusive, IL-1B inflam inh inactive, 12-LOX inh inactive and TDP1 cell CPT 13µM.
`CC(=O)Nc1cccc(C(=O)/C=C/c2ccc(Br)cc2)c1` gave HT1080NT lethal inconclusive, TDP1 cell noCPT 4.61µM, HT1080 IDH1KD tx inactive, IL-1B inflam inh -107.0, 12-LOX inh inactive and TDP1 cell CPT 3.26µM.
`CC(C)C[C@@H]1N[C@H](C(=O)NCc2ccc(C#N)cc2)Cc2c[nH]c3cccc1c23` gave 12-LOX inh inactive.

Source: PubChem (National Center for Advancing Translational Sciences (NCATS))
